Screening data: PubChem BioAssay, several laboratories
CF NFkB inh: blocks PAF-induced NF-kB reporter in cystic fibrosis cells | KKLEB NF-kB-GFP reporter, GFP fluorescence overnight | inhibition, % at 5 µM | hit rate 0.86% among 360,000;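 active = at least 50% inhibition at 5 µM, scaled per plate between neutral and stimulator controls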;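 also: PAF is a Pseudomonas aeruginosa culture filtrate used as stimulus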
Mdm2-MdmX inh: human Mdm2/MdmX binding inhibition. O15151+Q00987. SaOS-2 split-luciferase Mdm2/MdmX complementation, luminescence. inhibition, % at 8 µM. hit rate 3% among 330,000. AID 485346;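 active = inhibition of at least 50% at 8 µM in the primary screen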
HIF-2a inh: blocks HIF-2a reporter activity; 786-0 RCC cells HIF-2a reporter, luciferase luminescence, overnight; inhibition, % at 18.8 µM; hit rate 0.72% among 360,000;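 active = inhibition of the luminescence signal of 40% or more relative to plate controls, in a single-dose primary screen at 18.75 µM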
Peg3 prom inh: Peg3 promoter activity inhibition; HeLa PEG-Prom luciferase reporter, luminescence, overnight; inhibition, % at 20 µM; hit rate 1.7% among 360,000;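 active = inhibition of at least 50% at 20 µM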
ABHD5 PLIN5 PPI: blocks binding of human ABHD5 to perilipin-5; Q00G26+Q8WTS1; Split G. princeps luciferase complementation, luminescence, 4 h; inhibition, % at 4 µM; hit rate 0.78% among 360,000; AID 602281;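 active = inhibition above the mean inhibition across every tested compound plus 3 SD, cut at about 22% in these data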
Target sequence (Q00G26 whole entry, looked up): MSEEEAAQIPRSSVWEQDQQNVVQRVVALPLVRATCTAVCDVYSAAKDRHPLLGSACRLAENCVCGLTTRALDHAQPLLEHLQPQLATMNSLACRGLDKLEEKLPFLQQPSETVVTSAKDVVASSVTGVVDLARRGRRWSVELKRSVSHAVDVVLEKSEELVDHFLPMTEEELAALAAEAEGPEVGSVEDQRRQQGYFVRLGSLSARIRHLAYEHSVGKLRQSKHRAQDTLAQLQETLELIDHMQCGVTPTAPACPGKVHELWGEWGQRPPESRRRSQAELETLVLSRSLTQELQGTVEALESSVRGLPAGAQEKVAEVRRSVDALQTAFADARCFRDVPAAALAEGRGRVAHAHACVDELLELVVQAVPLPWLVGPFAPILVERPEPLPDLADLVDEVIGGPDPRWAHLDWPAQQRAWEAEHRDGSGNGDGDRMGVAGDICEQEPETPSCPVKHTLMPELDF
Target sequence (Q8WTS1 whole entry, looked up): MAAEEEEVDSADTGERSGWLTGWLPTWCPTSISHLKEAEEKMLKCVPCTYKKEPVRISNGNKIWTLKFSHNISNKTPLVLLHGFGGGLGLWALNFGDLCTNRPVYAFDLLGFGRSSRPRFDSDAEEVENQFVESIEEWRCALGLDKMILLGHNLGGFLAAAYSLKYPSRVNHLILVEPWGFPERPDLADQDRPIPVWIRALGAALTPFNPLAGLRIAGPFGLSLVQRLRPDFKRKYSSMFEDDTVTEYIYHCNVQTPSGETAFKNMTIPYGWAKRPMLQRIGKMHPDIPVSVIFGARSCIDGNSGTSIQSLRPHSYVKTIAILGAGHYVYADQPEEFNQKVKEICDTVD
KKLEB tox: CF airway cell cytotoxicity counter-screen; KKLEB CF airway cells viability, ATPlite luminescence, overnight; stronger effect = lower value; cells stimulated with P. aeruginosa culture filtrate; activity change (cytotoxicity), % at 5 µM; hit rate 0.36% among 360,000;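 active = corrected activity change at or below -50% at 5 µM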
Mdm2-MdmX conf: human Mdm2/MdmX binding inhibition, confirmed | shares compounds with Mdm2-MdmX inh | luminescent assay | inhibition, % at 8 µM | hit rate 55% among 10,000; in the data active = inhibition above about 40%
FLuc counter: full-length luciferase inhibition in Mdm2/MdmX counter-screen; shares compounds with Mdm2-MdmX inh; SaOS-2 full-length luciferase counterscreen, luminescence; inhibition, % at 8 µM; hit rate 77% among 6,200;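 active = mean inhibition at 8 µM reaching about 37%, which flags the compound as non-specific, limit read from the data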;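 also: p53-null SaOS-2 cells with luciferase driven by a doxycycline-inducible promoter; compound on cells about two nights before reading with doxycycline added after day one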
Large screens that a line does not name were inactive (follow-up assays come after a bar, where shown). Shown are actives, neighbours in structure and some others; about 4.6% of the full set was active somewhere.

CC(=O)OCC(O)C1(O)CCC2C3CCC4=CC(=O)CCC4(C)C3C(O)CC21C (stereo not drawn)	none (no result: Mdm2-MdmX inh)
COc1ccc(S(=O)(=O)Nc2ccccc2OC)cc1NC(=O)c1cc2ccccc2oc1=O	CF NFkB inh 58, Mdm2-MdmX inh 73, KKLEB tox -55 | Mdm2-MdmX conf inactive
COc1ccccc1-c1oc2ccccc2c1C#CC1(O)CCCCC1	none
CC1Cc2ccccc2N1S(=O)(=O)c1cccc(C(=O)NCc2ccccn2)c1 (stereo not drawn)	none
CCNC(=O)c1cc2c(c(-c3cccc(-c4cccc(C(=O)N(C)C)c4)c3)n1)[C@@H](CCO)N(S(=O)C(C)(C)C)C2 (stereo partly drawn)	none (no result: Mdm2-MdmX inh)
CCN1C(=O)c2cccc3c(NC(=O)c4ccc(S(=O)(=O)N(C)C)cc4)ccc1c23	Mdm2-MdmX inh 59 | Mdm2-MdmX conf inactive | FLuc counter 64
COc1ccc(C2c3ccc4ccccc4c3Oc3ncn(CCCO)c(=N)c32)cc1OC (stereo not drawn)	Mdm2-MdmX inh 78 | Mdm2-MdmX conf 71 | FLuc counter 48
CC(c1ccco1)N(C(=O)c1ccc(Cl)c([N+](=O)[O-])c1)c1ccccn1 (stereo not drawn)	none
CCN(CC)CCNC(CC(=O)Nc1ccc(Cl)cc1Cl)C(=O)O (stereo not drawn)	none
COc1ccc(-c2cc(NC=O)c3ncc(-c4cccc(C(C)=O)c4)n3c2)cc1	none (no result: Mdm2-MdmX inh)
Cc1[nH]c2ccccc2c1/C=N/Nc1ccc([N+](=O)[O-])cc1S(=O)(=O)Nc1ccc(Cl)cc1	none
Cc1ccc(C(O)(c2ccccc2)c2ccccc2C(C)N(C)C)c(C)c1 (stereo not drawn)	Mdm2-MdmX inh 62.3 | Mdm2-MdmX conf inactive
Cc1ccc(CNc2nc(-c3cccnc3)nc3ccccc23)cc1	none
Cc1cc(C)cc(Nc2cc(=O)n(C3CCCCC3)c(=O)[nH]2)c1	Mdm2-MdmX inh 51 | Mdm2-MdmX conf inactive
CN(Cc1ccccc1C#N)S(=O)(=O)c1cccs1	none
O=C(NN=Cc1c(O)ccc2ccccc12)C1CC1	none (no result: Mdm2-MdmX inh)
Cc1c(Cl)cccc1NC(=O)CCNC(=O)N1CC(=O)Nc2ccccc21	none
NC(=O)c1ccc(NC(=O)COC(=O)CCC2CCCC2)cc1	none (no result: Mdm2-MdmX inh)
COc1ccc(-c2oc(=O)c3cc(OC)c(OC)cc3c2C#C[C@]2(O)CC[C@H]3[C@@H]4CCc5cc(OC)ccc5[C@H]4CC[C@@]32C)cc1	Mdm2-MdmX inh 70 | Mdm2-MdmX conf inactive
CCOc1ccc(N(CC(=O)Nc2ccccc2OC)S(=O)(=O)c2ccccc2)cc1	Mdm2-MdmX inh 58 | Mdm2-MdmX conf 63 | FLuc counter 79
COc1ccc(/C=N\NC(=O)c2ccccc2Cl)cc1COc1c(F)c(F)c(F)c(F)c1F	Mdm2-MdmX inh 56 | Mdm2-MdmX conf inactive
CCCCCn1c(=NC(=O)c2cccnc2)c(C#N)cc2c(=O)n3cccc(C)c3nc21	Mdm2-MdmX inh 73, Peg3 prom inh 56 | Mdm2-MdmX conf 51 | FLuc counter 42
CCCOC(=O)c1cc(NC(=O)/C=C/c2ccccc2)ccc1O	none
CCCCC1CCC(C(=O)N(CC(C)C)c2c(N)n(Cc3ccccc3)c(=O)[nH]c2=O)CC1 (stereo not drawn)	Mdm2-MdmX inh 97 (no result: CF NFkB inh, HIF-2a inh, Peg3 prom inh, ABHD5 PLIN5 PPI, KKLEB tox) | Mdm2-MdmX conf inactive
COc1cccc(C2C3=C(N=c4s/c(=C\c5cccc(O)c5)c(=O)n42)c2ccccc2CC3)c1OC (stereo not drawn)	Mdm2-MdmX inh 68 | Mdm2-MdmX conf inactive
CCCCNC(=O)C1(C)CCN1C(=O)c1ccc(OC)c(C(F)(F)F)c1 (stereo not drawn)	none (no result: Mdm2-MdmX inh)
Cc1ccc(NC(=O)CSc2ccc(-c3ccccn3)nn2)cc1F	Mdm2-MdmX inh 53 | Mdm2-MdmX conf 46 | FLuc counter 47
COc1ccc(CCn2c(SCC(=O)Nc3cc(C)on3)nc3ccccc3c2=O)cc1OC	CF NFkB inh 64, Mdm2-MdmX inh 59, KKLEB tox -79 | Mdm2-MdmX conf inactive
COc1cc2c(cc1OC)CN(C(C)C(=O)N1CCc3ccccc31)CC2 (stereo not drawn)	Mdm2-MdmX inh 52 | Mdm2-MdmX conf inactive | FLuc counter 84
CCCS(=O)(=O)c1c(S(=O)(=O)CCC)c2ccc(C(N)=O)cn2c1C(=O)c1ccc(OC)cc1	none
COc1ccc2c(c1)CC/C2=N\OC(=O)c1ccccc1C	Mdm2-MdmX inh 100 | Mdm2-MdmX conf inactive | FLuc counter inactive
Cc1ccc(S(=O)(=O)N2CCN(CCc3ccccc3)CC2)c(C)c1	none
CCOC(=O)c1ccc(NC(=O)c2cccc(S(=O)(=O)N3c4ccccc4CC3C)c2)s1 (stereo not drawn)	Mdm2-MdmX inh 57 | Mdm2-MdmX conf inactive
N=c1c2c(ncn1CCCO)Oc1ccc3ccccc3c1C2c1ccccc1 (stereo not drawn)	Mdm2-MdmX inh 58 | Mdm2-MdmX conf inactive
Cc1cccc(Nc2nc3c(s2)CCCC3)c1	none (no result: Mdm2-MdmX inh)
Cc1nnn(-c2nonc2N)c1C(=O)N/N=C/c1ccccc1O	Mdm2-MdmX inh 56 | Mdm2-MdmX conf 61 | FLuc counter 51
c1ccc(CNc2nc(-c3cccnc3)nc3ccccc23)cc1	none
O=[N+]([O-])c1c(Nc2ccccn2)cc(Cl)c2nonc12	CF NFkB inh 67, Mdm2-MdmX inh 100, HIF-2a inh 96, Peg3 prom inh 108 | Mdm2-MdmX conf 100 | FLuc counter inactive
COc1ccccc1S(=O)(=O)N(C)C[C@H]1Oc2ncc(Br)cc2C(=O)N([C@H](C)CO)C[C@H]1C	none (no result: Mdm2-MdmX inh)
O=C(/C=C/c1ccc([N+](=O)[O-])cc1)c1cccs1	none
COC(=O)c1[nH]c2ccc(Br)cc2c1NC(=O)CN1CCCCC1CCO (stereo not drawn)	none
COc1ccc(Nc2nc(N)c(C(=O)c3ccc(OC)cc3)s2)cc1	CF NFkB inh 53, Mdm2-MdmX inh 50 | Mdm2-MdmX conf 59 | FLuc counter 60
Cc1cc(/C=C2\NC(=O)NC2=O)c(C)n1-c1ccc(N2CCOCC2)cc1	none
C/C(=N/NC(=O)c1sc(=S)n(C)c1C)c1ccccc1	Mdm2-MdmX inh 53 | Mdm2-MdmX conf inactive
O=C(N/C(=C\c1ccccc1)C(=O)N1CCOCC1)c1cccc(Br)c1	none
Cn1sc2ccccc2c1=O	none (no result: Mdm2-MdmX inh)
COc1cccc(-c2nc(-c3ccccc3)nc(N3CCN(C)CC3)c2C#N)c1	Mdm2-MdmX inh 66 | Mdm2-MdmX conf 54 | FLuc counter 77
COc1ccc(-c2nc(-c3cccc(C)c3)nc(N3CCN(C)CC3)c2C#N)cc1	Mdm2-MdmX inh 66 | Mdm2-MdmX conf 74 | FLuc counter 57
Oc1ccc(C[C@H]2CNC(=S)N2CCc2cc(C(F)(F)F)cc(C(F)(F)F)c2)cc1	none
CCOC(=O)C1CCCN(C(=O)c2ccc3nc(-c4cccc(OC)c4)oc3c2)C1 (stereo not drawn)	Mdm2-MdmX inh 53 | Mdm2-MdmX conf 79 | FLuc counter 113
